About 83,000 compounds went through this panel and 20% of them were active in at least one assay; those are over-represented in the sample as a whole.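 48-hour exposure, single concentration, 96-well plates; percent growth endpoint where 0 means no net growth. Active: below 10.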
Columns and labels:
Assay in all cases: NCI-60 one-dose screen, 48 h (100 = growth as untreated, 0 = no growth, -100 = all killed)
Conditions in all cases: 10 µM unless noted
NCI-H23 lung = test system: NCI-H23 lung
NCI-H226 lung = test system: NCI-H226 lung
NCI-H322M lung = test system: NCI-H322M lung
HOP-62 NSCLC = test system: HOP-62 NSCLC
NCI-H460 lung = test system: NCI-H460 lung
HOP-92 NSCLC = test system: HOP-92 NSCLC
NCI-H522 lung = test system: NCI-H522 lung
A549/ATCC NSCLC = test system: A549/ATCC NSCLC
786-0 renal = test system: 786-0 renal
COLO 205 colon = test system: COLO 205 colon
DU-145 prostate = test system: DU-145 prostate
K-562 leukemia = test system: K-562 leukemia
MALME-3M melanoma = test system: MALME-3M melanoma
MDA-MB-231 breast = test system: MDA-MB-231 breast
SF-268 CNS = test system: SF-268 CNS
SF-295 CNS = test system: SF-295 CNS
SF-539 CNS = test system: SF-539 CNS
UACC-257 melanoma = test system: UACC-257 melanoma
M14 melanoma = test system: M14 melanoma

Measured: growth

COc1cc(-c2cc(=O)oc3cc(O)ccc23)cc(OC)c1OC
inactive: NCI-H23 lung 88.1% | NCI-H226 lung 87.3% | NCI-H322M lung 96.7% | HOP-62 NSCLC 87.6% | NCI-H460 lung 69.5% | HOP-92 NSCLC 54.2% | NCI-H522 lung 80.2% | A549/ATCC NSCLC 90.1% | 786-0 renal 99.7% | COLO 205 colon 99.4% | DU-145 prostate 96.3% | K-562 leukemia 66.2% | MALME-3M melanoma 90.1% | MDA-MB-231 breast 89.3% | SF-268 CNS 88.7% | SF-295 CNS 93.4% | SF-539 CNS 93.4% | UACC-257 melanoma 99.3% | M14 melanoma 98.3%

COc1ccc(-c2nc(N/N=C/c3c[nH]c4ccccc34)nc(N3CCOCC3)c2C#N)cc1
inactive: NCI-H23 lung 111% | NCI-H226 lung 105% | NCI-H322M lung 94.1% | HOP-62 NSCLC 105% | NCI-H460 lung 82.8% | HOP-92 NSCLC 69.1% | NCI-H522 lung 99.7% | A549/ATCC NSCLC 92.4% | 786-0 renal 45.9% | COLO 205 colon 78.5% | DU-145 prostate 79.7% | K-562 leukemia 38% | MALME-3M melanoma 80.3% | MDA-MB-231 breast 72.4% | SF-268 CNS 95.5% | SF-295 CNS 68.2% | SF-539 CNS 67.6% | UACC-257 melanoma 21.4% | M14 melanoma 88.5%

NC(=O)c1ncn(C2OC(CO)C(O)C2O)n1 (configuration not stated)
inactive: NCI-H23 lung 89% | NCI-H226 lung 87.6% | NCI-H322M lung 86.5% | HOP-62 NSCLC 71.8% | NCI-H460 lung 104% | HOP-92 NSCLC 79% | NCI-H522 lung 79.6% | A549/ATCC NSCLC 96.3% | 786-0 renal 91.6% | COLO 205 colon 94.4% | DU-145 prostate 85.1% | K-562 leukemia 61.1% | MALME-3M melanoma 93.8% | MDA-MB-231 breast 103% | SF-268 CNS 98% | SF-295 CNS 99.9% | SF-539 CNS 97.6% | UACC-257 melanoma 97.7% | M14 melanoma 92.8%

O=C(CN1CCOCC1)Nc1ccc2ncnc(Nc3ccc(Oc4cccc(F)c4)c(Cl)c3)c2c1
inactive: NCI-H23 lung 96.7% | NCI-H226 lung 89.8% | NCI-H322M lung 20.1% | HOP-62 NSCLC 84.9% | NCI-H460 lung 80.2% | HOP-92 NSCLC 67.4% | NCI-H522 lung 20.7% | A549/ATCC NSCLC 66.3% | 786-0 renal 74.3% | COLO 205 colon 91.7% | DU-145 prostate 48.3% | K-562 leukemia 56.8% | MALME-3M melanoma 88.3% | MDA-MB-231 breast 74.3% | SF-268 CNS 70.9% | SF-295 CNS 84.2% | SF-539 CNS 85% | UACC-257 melanoma 89.1% | M14 melanoma 74.5%

O=C1/C(=C/c2ccc(O)cc2)COc2ccc(-c3ccccc3)cc21
inactive: NCI-H23 lung 95.9% | NCI-H226 lung 102% | NCI-H322M lung 94.1% | HOP-62 NSCLC 80.1% | NCI-H460 lung 66% | HOP-92 NSCLC 84.5% | NCI-H522 lung 84.2% | A549/ATCC NSCLC 90.4% | 786-0 renal 21.4% | COLO 205 colon 90.7% | DU-145 prostate 59.7% | K-562 leukemia 39.3% | MALME-3M melanoma 116% | MDA-MB-231 breast 94.6% | SF-268 CNS 69.1% | SF-295 CNS 89.8% | SF-539 CNS 90.7% | UACC-257 melanoma 92.7% | M14 melanoma 86.6%

CCC1(CC)NC(=O)c2c(c3ccc(Cl)c(Cl)c3n2C)C1C#N (configuration not stated)
inactive: NCI-H23 lung 93% | NCI-H226 lung 95.6% | NCI-H322M lung 103% | HOP-62 NSCLC 81.2% | NCI-H460 lung 98.7% | HOP-92 NSCLC 62.1% | NCI-H522 lung 86.5% | A549/ATCC NSCLC 88.6% | 786-0 renal 94.3% | COLO 205 colon 80.1% | DU-145 prostate 123% | K-562 leukemia 91.4% | MALME-3M melanoma 109% | MDA-MB-231 breast 71.2% | SF-268 CNS 90.3% | SF-295 CNS 102% | SF-539 CNS 95.4% | UACC-257 melanoma 100% | M14 melanoma 105%

Fc1ccccc1CSc1ncnc2nc[nH]c12
inactive: NCI-H23 lung 110% | NCI-H226 lung 109% | NCI-H322M lung 131% | HOP-62 NSCLC 93.4% | NCI-H460 lung 97.8% | HOP-92 NSCLC 122% | NCI-H522 lung 54% | A549/ATCC NSCLC 104% | 786-0 renal 106% | COLO 205 colon 103% | DU-145 prostate 120% | K-562 leukemia 99.6% | MALME-3M melanoma 129% | MDA-MB-231 breast 106% | SF-268 CNS 109% | SF-295 CNS 107% | SF-539 CNS 89.6% | UACC-257 melanoma 61.3% | M14 melanoma 108%

O=C1Nc2c(ccc(Cl)c2Cl)/C1=C/c1ccc(O)cc1
inactive: NCI-H23 lung 86.7% | NCI-H226 lung 90.1% | NCI-H322M lung 107% | HOP-62 NSCLC 86.1% | NCI-H460 lung 94.1% | HOP-92 NSCLC 65.7% | NCI-H522 lung 64.1% | A549/ATCC NSCLC 35.7% | 786-0 renal 92.3% | COLO 205 colon 98.6% | DU-145 prostate 119% | K-562 leukemia 91.9% | MALME-3M melanoma 108% | MDA-MB-231 breast 88.7% | SF-268 CNS 89.1% | SF-295 CNS 87.6% | SF-539 CNS 98.3% | UACC-257 melanoma 102% | M14 melanoma 100%
